Screens from PubChem.
TrxR1 inh: qHTS Assay for Inhibitors of Mammalian Selenoprotein Thioredoxin Reductase 1 (TrxR1): qHTS. Thioredoxin reductase 1, cytoplasmic (Rattus norvegicus), O89049. recombinant rTrxR1, NADPH fluorescence consumption, selenite substrate. Potency, µM (top dose mostly 114 µM), usual class: inhibitors. 390,000 compounds, 1% hits. AID 588453, 2011; note: nearly all actives have a fitted effect of over 65% in size
Target sequence (O89049 whole entry, looked up): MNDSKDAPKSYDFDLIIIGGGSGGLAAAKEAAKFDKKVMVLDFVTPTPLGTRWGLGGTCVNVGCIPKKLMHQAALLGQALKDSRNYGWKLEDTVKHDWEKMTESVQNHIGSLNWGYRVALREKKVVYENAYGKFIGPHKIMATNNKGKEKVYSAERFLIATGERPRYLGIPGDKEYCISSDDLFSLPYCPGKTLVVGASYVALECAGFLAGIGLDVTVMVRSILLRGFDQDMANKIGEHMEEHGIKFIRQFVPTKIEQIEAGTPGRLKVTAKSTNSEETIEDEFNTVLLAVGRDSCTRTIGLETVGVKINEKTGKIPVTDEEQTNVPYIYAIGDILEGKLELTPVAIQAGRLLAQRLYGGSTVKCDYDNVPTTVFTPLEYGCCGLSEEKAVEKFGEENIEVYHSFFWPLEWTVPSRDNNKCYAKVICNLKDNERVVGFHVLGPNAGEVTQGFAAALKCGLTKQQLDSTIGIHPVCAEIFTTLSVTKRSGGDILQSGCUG
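Rat TrxR1 (90 nM in the dispensed reagent) was pre-reduced with 400 uM NADPH for 5 min at room temperature, then incubated with compound for 15 min. After 400 uM selenite was added, NADPH fluorescence (Ex 340/Em 450 nm) was followed for 8 min.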
GRP78 ERSR act: qHTS for Inducers of the Endoplasmic Reticulum Stress Response (ERSR) in Human Glioma: qHTS. U87-MG GRP78 promoter luciferase reporter, 16 h. 420,000 compounds, 0.02% hits. Potency, µM, actives largely listed as activators; note: series mostly up to about 76 µM; nearly all actives have a fitted effect of over 35% in size
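Stably transfected U87-MG glioma cells carrying a GRP78-based luciferase sensor; 16 h compound incubation. Luminescence end-point read 10 min after Bright-Glo addition at room temperature.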
IDH1 R132H inh: qHTS for Inhibitors of mutant isocitrate dehydrogenase 1 (IDH1): qHTS | AID 602179, 2012 | Isocitrate dehydrogenase [NADP] cytoplasmic (Homo sapiens), O75874 | 390,000 compounds, 0.093% hits | IDH1-R132H enzyme, NADPH consumption, diaphorase/resazurin fluorescence | Potency, µM (doses to about 76.6 µM), actives largely listed as inhibitors; note: nearly all actives have a fitted effect of over 65% in size
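IDH1-R132H (0.5 ug/mL dispensed) in pH 7.5 Tris buffer was preincubated 30 min with compound, then given a substrate mix of 0.016 mM NADPH and 2 mM alpha-KG for 80 min at room temperature; remaining NADPH was read by diaphorase/resazurin fluorescence.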
Apoferritin bind: qHTS Assay for Identification of Novel General Anesthetics | apoferritin/1-aminoanthracene competitive binding, fluorescence | Potency, µM (highest dose often 77.5 µM), usual class: inhibitors | 350,000 compounds, 0.074% hits; note: nearly all actives have a fitted effect of over 20% in size
Target sequence (P02791 2-175 limits assumed): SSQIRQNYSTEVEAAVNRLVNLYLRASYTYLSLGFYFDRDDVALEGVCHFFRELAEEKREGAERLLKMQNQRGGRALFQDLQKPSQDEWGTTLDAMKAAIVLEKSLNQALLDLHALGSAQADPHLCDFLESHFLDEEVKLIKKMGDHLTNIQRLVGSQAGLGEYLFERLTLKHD
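Probe: 1-aminoanthracene (50% saturated, PBS). Protein: horse-spleen apoferritin, 10 uM. Incubation: 10 min, room temperature. Detection: 380 nm excitation, 535 nm emission. Analysis: normalized response, four-parameter Hill.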
ALOX12 inh: Primary qHTS assay for inhibitors of human arachidonate 12S-lipoxygenase (ALOX12): Round 2; Polyunsaturated fatty acid lipoxygenase ALOX12 (Homo sapiens), P18054; purified 12hLO, xylenol orange hydroperoxide absorbance; Potency, µM (titrated, usually from 108 µM), most hits filed as inhibitors; 580,000 compounds, 1.1% hits
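Purified human 12hLO at 150 nM in 25 mM Hepes, 0.01% Triton X-100, pH 7.0, preincubated 15 min at room temperature with compound. Reaction started with 40 uM arachidonic acid, 30 min at room temperature. Hydroperoxide measured by Fe-xylenol orange, 573/405 nm absorbance ratio.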
TrxR1 substrate: qHTS Assay for Substrates of Mammalian Selenoprotein Thioredoxin Reductase 1 (TrxR1): qHTS | Thioredoxin reductase 1, cytoplasmic (Rattus norvegicus), O89049 | purified TrxR1 substrate turnover, NADPH consumption readout | 390,000 compounds, 0.01% hits | Potency, µM (top dose mostly 114 µM); note: nearly all actives have a fitted effect of over 50% in size
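Rat TrxR1, dispensed at 90 nM, was prereduced with 400 uM NADPH (final) for 5 min at ~22 deg C, then incubated with compound 15 min before 400 uM selenite. A first-read NADPH fluorescence drop versus no-compound background flagged substrates.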
A number is an active result; 0 = inactive; ? = inconclusive; - = no result given; ! = a repeat was not active; [ ] = remark or other dose. In the library only some 1.7% were active in any assay of this set; here they are far more common. Calls come from the whole dose curve; as a rule, active = well fitted curve in the direction sought with a large enough effect; inconclusive = small, poorly fitted or top-dose-only effect, or another doubt; inactive = no such curve, though single readings can be large; an effect the other way counts as inactive or inconclusive.

SMILES	TrxR1 inh	GRP78 ERSR act	IDH1 R132H inh	Apoferritin bind	ALOX12 inh	TrxR1 substrate
CCN(CC)c1ccc(/C=N/N2C(=O)c3ccccc3C2=O)cc1	0	0	0	?	0	0
Cc1cccc(CS(=O)(=O)c2nnc([C@H](Cc3ccccc3)NC(=O)OC(C)(C)C)o2)c1	0.4µM	0	0	?	-	0
COc1ccc([C@@H]2C[C@H]3[C@@H](CN2S(=O)(=O)c2ccccc2)C(=O)C[C@@H](c2ccc(C)cc2)N3S(=O)(=O)c2ccc(C)cc2)cc1	-	0	0	-	0	-
CCc1ccc(S(=O)(=O)Nc2ccc3nc(N4CCN(CCC#N)CC4)cc(C(=O)O)c3c2)cc1	-	-	-	-	11.2µM	-
Cc1cc(Cl)ccc1OCCNC(=S)NC(=O)c1cccnc1	0	0	0	0	0	0
O=c1cc(N2CCN(c3ccccc3)CC2)[nH]c(=O)n1Cc1ccc(F)cc1	0	0	0	0	0	0
COc1ccc2c(c1)CC/C(=C\c1ccc(Br)o1)C2=O	-	-	-	-	22µM	-
NC(=S)N/N=C/c1ccc(-c2ccc([N+](=O)[O-])cc2)o1	0	0	0	0	32µM	0
CS(=O)(=O)c1ccc(Sc2nc3ccccc3s2)c([N+](=O)[O-])c1	40µM	0	0	0	-	0
COc1ccc(CN2CCN(S(=O)(=O)c3ccccc3)CC2)cc1Br	0	0	0	0	0	0
COC(=O)[C@@H]1Cc2c([nH]c3ccccc23)[C@H]2C[C@@H](N3CCCCC3)C[C@@H](c3ccccc3F)N21	-	-	-	-	0	-
Cc1ccc(C(=O)N2CCC(N3CC4CCCN4C3=O)CC2)cc1 (centres undefined)	-	-	-	-	0	-
O=C(c1ccc(COc2ccccc2Cl)o1)N1CCN(Cc2ccc3c(c2)OCO3)CC1	0	0	0	0	45µM!	0
O=[S+]1([O-])CCCN1C1CCN([S+](=O)([O-])c2cccc(C(F)(F)F)c2)CC1	-	-	-	-	0	-
FC(F)(F)c1cccc(NC(=S)NCCc2c[nH]c3ccccc23)c1	-	-	-	-	39.8µM	-
CCN1CCOC(=O)C1CC(=O)Nc1cc(C)cc(C)c1 (centres undefined)	11.2µM	0	0	?	0	0
CCCc1[nH]nc2c1C(Cc1ccccc1)C(C#N)=C(N)O2 (centres undefined)	?	0	0	0	?	0
Nc1ccc(-c2nc3ccc(N)cc3[nH]2)cc1	0	0	0	0	0	0
CCOc1ccccc1CNC	-	-	-	-	0	-
COc1ccc(-c2cnn3c(C)cc(C)nc23)cc1S(=O)(=O)NCc1ccc(F)cc1	-	-	-	-	0	-
O=c1cc(-c2cccc(O)c2)oc2c(O)c(O)ccc12	-	0	-	-	-	-
Cc1ccc(-c2cc(C(=O)O)c3cc(Cl)ccc3n2)o1	-	-	-	-	7.94µM!	-
COc1ccc(Nc2ccc3cc(S(=O)(=O)N4CCCC4)ccc3n2)cc1Cl	0	0	0	0	0	0
CCCCn1c(N)c(N(CCOC)C(=O)c2cc(-c3ccco3)nc3ccccc23)c(=O)[nH]c1=O	50µM	0	0	-	-	0
CCCn1c(N)c(N(CCOC)C(=O)c2cccnc2OCC)c(=O)[nH]c1=O	-	-	-	-	15.8µM	-
SMILES	TrxR1 inh	GRP78 ERSR act	IDH1 R132H inh	Apoferritin bind	ALOX12 inh	TrxR1 substrate
CC(C)=CCC/C(C)=C/CNC(=O)C[C@H]1C[C@H](C(=O)N2CCOCC2)[C@@]2(C)c3[nH]c4cc(CCC(=O)N(C)C)ccc4c3CCN2C1=O	0	0	0	-	0	0
Cc1ccc(NC(=S)/C(C#N)=C2/Nc3ccccc3S2)cc1	-	0	0	-	13µM	-
CN1C[C@H](NC(=O)c2nc3ccccc3s2)CCC[C@@H](C(=O)N(C)Cc2cccnc2)CC1=O	-	-	-	-	0	-
CC(Cl)C(=O)Nc1ccc(C(N)=O)cc1 (centres undefined)	-	-	-	-	0	-
N#C/C(=C\c1cc(Br)ccc1F)C(=O)NC1CC1	20µM	0	0	0	?	0
CC(C)Oc1cccc(C(=O)NC(=S)Nc2cccc(NC(=O)c3ccccc3Cl)c2)c1	0	0	0	0	10µM	0
CS(=O)(=O)n1nc(OC(=O)c2cccc3ccccc23)cc1N	56µM	0	0	?	0	0
Cc1nc(C(=O)Nc2nc(CC(=O)O)cs2)nn1-c1ccc(Cl)cc1	-	-	-	-	0	-
COCCn1ccc2c(C3=CCOCC3)nc(-c3cccc(C(N)=O)c3)cc21	-	-	-	-	0	-
CSCCC(NS(=O)(=O)c1ccc2c(c1)oc(=O)n2C)C(=O)Nc1ccc(C)c(F)c1 (centres undefined)	-	-	-	-	0	-
CCCCOc1cccc(C(=O)NC(=S)Nc2ccc(Cl)c(C(=O)O)c2)c1	0	0	0	0	5.62µM	0
O=C1C=C(c2cccc(Cl)c2O)C[C@@H](c2ccc3c(c2)OCO3)C1	0	0	0	-	?	0
COc1ccc(Cl)cc1-c1n[nH]c(=S)n1C1CCCCC1	0	0	0	?	40µM	0
COCCn1cnnc1SCc1csc(-c2cc(Br)ccc2OC)n1	-	-	-	-	16µM	-
Cc1ccc(C)n1-c1sccc1C(=O)O	50µM	0	0	0	-	0
Cc1nc(C)n(CCCn2cnc3cn(C)nc3c2=O)n1	-	-	-	-	0	-
CCOc1ccccc1C(=O)N1CCC(Oc2ncccc2C(=O)N2CCCCC2)C1 (centres undefined)	-	-	-	-	0	-
N#Cc1c(Sc2ncc(C(F)(F)F)cc2Cl)nsc1C/C=N\OCc1ccccc1Br	?	0	0	14µM	0	0
CCN(CC)CCC(=O)c1ccc(F)cc1	?	0	0	0	0	0[11.4 µM]
Cc1ccc(OCC(=O)Nc2ccc(N(C)C)cc2)cc1	0	0	0	0	?	0
COc1ccc(C(=O)NC(=S)Nc2cccnc2)cc1[N+](=O)[O-]	10µM	0	0	0	0	0
c1csc(CNCCN2CCCC2)c1	-	-	-	-	0	-
CCOC(=O)C1CCCCN1Cc1nc(N2CCN(C(C)=O)CC2)c2ccccc2n1 (centres undefined)	-	0	-	-	0	-
Cc1cccc(NC(=O)NCCc2c[nH]c3ccccc23)c1	0	0	0	?	0	0
COc1cccc(NC(=O)Cn2c(-c3ccccc3)nc(C)c(CCO)c2=O)c1	-	-	-	-	0	-
O=C(CCl)N(c1ccccc1)c1c[nH]c2ccccc12	2.2µM	0	0	0	0	0
CCCSc1cc(NCCOC(=O)CCC)c([N+](=O)[O-])c2nonc12	?	0	0	0	?	0
COc1cccc(/C=C2/C(=O)NN(c3ccc(C)c(C)c3)C2=O)c1	?	0	0	0	28µM	0
